Records with an inconclusive call do not appear. The source holds several records for some structures; these can differ, active in one and inactive in another. Active and inactive are the calls of the source. Unless noted, calls come from the whole dose curve; as a rule, active = well fitted curve in the direction sought with a large enough effect; inconclusive = small, poorly fitted or top-dose-only effect, or another doubt; inactive = no such curve, though single readings can be large; an effect the other way counts as inactive or inconclusive.
Key:
[1] = target: Thioredoxin reductase 1, cytoplasmic (Rattus norvegicus) (UniProt O89049); test: qHTS Assay for Inhibitors of Mammalian Selenoprotein Thioredoxin Reductase 1 (TrxR1) (AID 488773); settings: Potency: inhibition;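 note: drop in NADPH fluorescence over an 8 min run after selenite addition; series mostly up to about 57 µM; % is set by controls: 0 for no effect and ±100 for the full control effect; nearly all actives have a fitted effect of over 40% in size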
Outline: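 Inhibition is scored from the loss of NADPH fluorescence between first and last reads of an 8-min kinetic run. Selenite (400 uM) was the substrate, added after 15 min compound preincubation at room temperature.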

[2] = target: Flap endonuclease 1 (Homo sapiens) (UniProt P39748); test: qHTS Validation Assay for the Inhibitors of Human Flap endonuclease 1 (FEN1) (AID 488816); note: % is set by controls: 0 for no effect and ±100 for the full control effect
Chain of Flap endonuclease 1 (Homo sapiens) (P39748 whole entry, looked up): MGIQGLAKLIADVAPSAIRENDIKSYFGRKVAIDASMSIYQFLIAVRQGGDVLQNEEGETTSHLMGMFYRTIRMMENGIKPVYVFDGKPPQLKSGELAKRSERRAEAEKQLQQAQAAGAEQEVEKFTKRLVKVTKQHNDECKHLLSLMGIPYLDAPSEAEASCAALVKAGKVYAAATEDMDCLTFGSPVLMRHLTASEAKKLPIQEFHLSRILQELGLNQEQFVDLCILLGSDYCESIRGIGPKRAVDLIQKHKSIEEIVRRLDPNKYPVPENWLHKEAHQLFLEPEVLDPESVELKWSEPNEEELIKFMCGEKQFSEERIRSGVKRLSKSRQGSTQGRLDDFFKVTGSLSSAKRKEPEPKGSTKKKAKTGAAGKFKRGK
Outline: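 Enzyme reagent 10 nM; cpds pinned; 15 min RT preinc.; substrate 50 nM final; reads t=0 and 15 min; no-enzyme buffer wells as neg. control; normalized data, 4-parameter Hill fit.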

[3] = target: M-phase phosphoprotein 8 (Homo sapiens) (UniProt Q99549); test: qHTS Validation Assay for Inhibitors for MPP8 Chromodomain Interactions with Methylated Histone Tails (AID 488949); note: nearly all actives have a fitted effect of over 55% in size; note: potency is the fitted concentration of half-maximal effect
Chain of M-phase phosphoprotein 8 (Homo sapiens) (Q99549 whole entry, looked up): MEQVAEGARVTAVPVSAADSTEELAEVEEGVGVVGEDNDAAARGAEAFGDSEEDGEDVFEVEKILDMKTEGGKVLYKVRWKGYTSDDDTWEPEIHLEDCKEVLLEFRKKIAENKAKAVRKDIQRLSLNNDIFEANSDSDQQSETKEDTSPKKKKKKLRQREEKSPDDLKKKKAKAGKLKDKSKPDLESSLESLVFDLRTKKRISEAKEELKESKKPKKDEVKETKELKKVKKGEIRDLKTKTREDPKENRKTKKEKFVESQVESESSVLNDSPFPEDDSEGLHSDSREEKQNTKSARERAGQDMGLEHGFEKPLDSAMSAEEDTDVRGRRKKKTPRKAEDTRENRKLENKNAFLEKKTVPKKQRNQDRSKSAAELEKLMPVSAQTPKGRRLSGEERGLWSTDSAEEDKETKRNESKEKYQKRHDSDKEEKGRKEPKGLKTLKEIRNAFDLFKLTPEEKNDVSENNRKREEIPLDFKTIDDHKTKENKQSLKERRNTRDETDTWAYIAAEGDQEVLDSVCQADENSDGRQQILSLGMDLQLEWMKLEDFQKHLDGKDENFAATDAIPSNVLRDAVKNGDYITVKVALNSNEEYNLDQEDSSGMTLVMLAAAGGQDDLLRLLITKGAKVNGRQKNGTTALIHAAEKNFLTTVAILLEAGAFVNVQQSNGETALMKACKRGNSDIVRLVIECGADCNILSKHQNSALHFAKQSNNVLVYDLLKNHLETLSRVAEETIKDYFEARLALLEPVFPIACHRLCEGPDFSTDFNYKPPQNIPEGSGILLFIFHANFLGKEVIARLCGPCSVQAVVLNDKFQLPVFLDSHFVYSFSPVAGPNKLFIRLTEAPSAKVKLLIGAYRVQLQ
Outline: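 AlphaScreen proximity signal from streptavidin donor and Ni-chelate acceptor beads (10 ug/mL each) reported binding of MPP8 to trimethyl-K9 H3(1-18) peptide, both at 50 nM. The complex formed 30 min before a 30 min compound exposure at room temperature, in PBS pH 7.4.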

[4] = target: Chromobox protein homolog 1 (Homo sapiens) (UniProt P83916); test: qHTS Validation Assay for Inhibitors of HP1-beta Chromodomain Interactions with Methylated Histone Tails (AID 488953); note: nearly all actives have a fitted effect of over 50% in size; note: potency is the fitted concentration of half-maximal effect
Chain of Chromobox protein homolog 1 (Homo sapiens) (P83916 whole entry, looked up): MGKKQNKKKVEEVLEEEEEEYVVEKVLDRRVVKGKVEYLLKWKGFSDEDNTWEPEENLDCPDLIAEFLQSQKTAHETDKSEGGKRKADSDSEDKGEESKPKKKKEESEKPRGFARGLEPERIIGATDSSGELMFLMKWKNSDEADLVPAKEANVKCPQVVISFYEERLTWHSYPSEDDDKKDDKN
Outline: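 Disruption of preformed HP1-beta:H3K9me3 peptide complexes (both 50 nM, PBS pH 7.4 with 0.01% Tween-20) is measured by AlphaScreen after 30 min compound exposure at room temperature, using streptavidin donor and nickel chelate acceptor beads at 10 ug/mL final.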

[5] = target: Methanococcus maripaludis chaperonin (MmCpn) (UniProt Q6LX38); test: High-Throughput Screening for Modulators of Cytosolic Chaperonin Activity: MmCpn Primary Screen (AID 488978);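 note: 50 nM MmCpn enzyme hydrolysing 30 µM ATP at 37 °C; 0% is about no effect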
Chain of Methanococcus maripaludis chaperonin (MmCpn) (Q6LX38 1-543): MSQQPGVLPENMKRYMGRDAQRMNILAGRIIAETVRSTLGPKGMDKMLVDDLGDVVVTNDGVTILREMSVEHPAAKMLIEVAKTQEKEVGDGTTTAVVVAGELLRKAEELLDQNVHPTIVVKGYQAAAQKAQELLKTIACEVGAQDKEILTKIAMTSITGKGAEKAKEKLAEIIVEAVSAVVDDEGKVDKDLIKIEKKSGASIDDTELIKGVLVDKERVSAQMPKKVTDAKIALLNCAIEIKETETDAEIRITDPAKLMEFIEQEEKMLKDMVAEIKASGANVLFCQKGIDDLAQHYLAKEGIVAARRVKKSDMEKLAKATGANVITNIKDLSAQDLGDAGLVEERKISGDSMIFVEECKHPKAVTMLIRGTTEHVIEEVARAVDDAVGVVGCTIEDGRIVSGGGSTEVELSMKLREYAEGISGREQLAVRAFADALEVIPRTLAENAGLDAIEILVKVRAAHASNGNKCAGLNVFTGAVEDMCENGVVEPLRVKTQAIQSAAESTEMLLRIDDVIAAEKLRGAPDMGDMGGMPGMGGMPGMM
Outline: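 ATPase activity of 50 nM MmCpn was assayed with 30 uM ATP, 10 minutes at 37C, after a 5 min compound preincubation at room temperature. ADP production was read as HTRF emission at 590 and 665 nm.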

[6] = target: Transient receptor potential cation channel subfamily V member 1 (Homo sapiens) (UniProt Q8NER1); test: HTS Assay for Compounds that Act as Enhancers of the Vanilloid Receptor 1 (AID 488979); note: 0% is about no effect
Outline: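 TRPV1 cells loaded with Fluo-8 calcium dye; compound added and Ca2+ signal (ex 480/em 520 nm) followed 3 min, then capsaicin at EC20 added and read 2 more min to detect enhancement.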

[7] = target: Thyrotropin receptor (Homo sapiens) (UniProt P16473); test: qHTS Assay for Antagonists of the Thyroid Stimulating Hormone Receptor (AID 488980); note: series mostly up to about 58 µM; 0% is about no effect
Chain of Thyrotropin receptor (Homo sapiens) (P16473 whole entry, looked up): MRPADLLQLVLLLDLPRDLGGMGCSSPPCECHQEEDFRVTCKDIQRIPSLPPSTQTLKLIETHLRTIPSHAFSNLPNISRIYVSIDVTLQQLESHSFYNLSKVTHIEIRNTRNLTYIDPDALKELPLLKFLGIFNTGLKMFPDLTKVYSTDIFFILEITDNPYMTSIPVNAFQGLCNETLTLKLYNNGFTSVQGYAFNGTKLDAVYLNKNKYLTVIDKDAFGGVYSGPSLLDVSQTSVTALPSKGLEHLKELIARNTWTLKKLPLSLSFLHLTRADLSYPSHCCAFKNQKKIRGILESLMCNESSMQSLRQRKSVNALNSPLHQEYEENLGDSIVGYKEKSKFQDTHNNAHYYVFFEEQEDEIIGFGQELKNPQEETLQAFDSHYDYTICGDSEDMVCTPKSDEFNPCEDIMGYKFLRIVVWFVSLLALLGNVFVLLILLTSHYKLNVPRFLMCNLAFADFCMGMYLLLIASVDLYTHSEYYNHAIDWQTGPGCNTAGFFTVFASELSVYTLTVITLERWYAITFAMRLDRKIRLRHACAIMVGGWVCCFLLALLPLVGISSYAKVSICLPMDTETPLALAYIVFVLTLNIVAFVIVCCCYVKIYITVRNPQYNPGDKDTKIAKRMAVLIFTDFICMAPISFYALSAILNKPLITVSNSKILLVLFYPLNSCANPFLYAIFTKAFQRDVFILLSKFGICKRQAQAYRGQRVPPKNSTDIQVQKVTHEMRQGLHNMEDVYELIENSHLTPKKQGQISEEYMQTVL
Outline: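 Inhibition of cAMP raised by EC80 TSH (4 nM final) was read by HTRF, with lysate cAMP competing against cAMP-d2 for cryptate antibody after 30 min at room temperature. The cells were transfected HEK293 held in phosphodiesterase inhibitor RO 20-1724 at 70 uM.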

[8] = target: D(1A) dopamine receptor (Homo sapiens) (UniProt P21728); test: HTS Assay for Allosteric Agonists of the Human D1 Dopamine Receptor: Primary Screen for Agonists (AID 488981); note: 0% is about no effect
Outline: (§1)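 Tetracycline-induced HEK293 Trex D1 cells with forced coupling to calcium, loaded with no-wash calcium dye; kinetic fluorescence read 180 s after compound addition for agonism, then a further 180 s after an EC20 dopamine challenge for potentiation.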

[9] = target: D(1A) dopamine receptor (Homo sapiens) (UniProt P21728); test: HTS Assay for Allosteric Agonists of the Human D1 Dopamine Receptor: Primary Screen for Potentiators (AID 488982); note: 0% is about no effect
Outline: as §1

[10] = target: D(1A) dopamine receptor (Homo sapiens) (UniProt P21728); test: HTS Assay for Allosteric Agonists of the Human D1 Dopamine Receptor: Primary Screen for Antagonists (AID 488983);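 note: calcium flux response to an EC80 dopamine challenge measured with no-wash dye; nearly all actives have a fitted effect of over 65% in size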; note: potency is the fitted concentration of half-maximal effect
Outline: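 Kinetic fluorescence at 1 cycle/sec tracked intracellular calcium in force-coupled, tetracycline-inducible HEK293 T-REx D1 cells. Loss of response to an EC80 dopamine dose, given 180 s after compound, marked antagonists.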

[11] = target: ATP-dependent 6-phosphofructokinase (Trypanosoma brucei brucei) (UniProt O15648); test: qHTS Assay to Find Inhibitors of T. brucei phosphofructokinase: hit validation (AID 492961);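 note: luminescence reports ADP formed as PFK phosphorylates fructose-6-phosphate with ATP; series mostly up to about 51 µM; % is set by controls: 0 for no effect and ±100 for the full control effect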
Outline: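 Inhibition of parasite PFK is measured as reduced ADP formation, quantified via luciferase after ATP depletion. Assay used 0.1 mM ATP, 0.5 mM F6P, 1.25 nM enzyme, 45 min incubation.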

[12] = Validation screen for small molecules that induce genotoxicity in human embryonic kidney (HEK293T) cells expressing luciferase-tagged ELG1 (AID 493106); note: 0% is about no effect
Outline: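 Cells were dispensed at 2,000 per well, then 23 nL compound or DMSO was pinned in. After 16 hr at 37 °C and 5% CO2, ONE-Glo reagent was added. Luciferase activity was measured following 30 min at room temperature.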

[13] = target: ATPase family AAA domain-containing protein 5 (Homo sapiens) (UniProt Q96QE3); test: Validation screen for small molecules that inhibit ELG1-dependent DNA repair in human embryonic kidney (HEK293T) cells expressing luciferase-tagged ELG1 (AID 493107); note: nearly all actives have a fitted effect of over 70% in size; note: potency is the fitted concentration of half-maximal effect
Chain of ATPase family AAA domain-containing protein 5 (Homo sapiens) (Q96QE3 whole entry, looked up, the tested form may be a part): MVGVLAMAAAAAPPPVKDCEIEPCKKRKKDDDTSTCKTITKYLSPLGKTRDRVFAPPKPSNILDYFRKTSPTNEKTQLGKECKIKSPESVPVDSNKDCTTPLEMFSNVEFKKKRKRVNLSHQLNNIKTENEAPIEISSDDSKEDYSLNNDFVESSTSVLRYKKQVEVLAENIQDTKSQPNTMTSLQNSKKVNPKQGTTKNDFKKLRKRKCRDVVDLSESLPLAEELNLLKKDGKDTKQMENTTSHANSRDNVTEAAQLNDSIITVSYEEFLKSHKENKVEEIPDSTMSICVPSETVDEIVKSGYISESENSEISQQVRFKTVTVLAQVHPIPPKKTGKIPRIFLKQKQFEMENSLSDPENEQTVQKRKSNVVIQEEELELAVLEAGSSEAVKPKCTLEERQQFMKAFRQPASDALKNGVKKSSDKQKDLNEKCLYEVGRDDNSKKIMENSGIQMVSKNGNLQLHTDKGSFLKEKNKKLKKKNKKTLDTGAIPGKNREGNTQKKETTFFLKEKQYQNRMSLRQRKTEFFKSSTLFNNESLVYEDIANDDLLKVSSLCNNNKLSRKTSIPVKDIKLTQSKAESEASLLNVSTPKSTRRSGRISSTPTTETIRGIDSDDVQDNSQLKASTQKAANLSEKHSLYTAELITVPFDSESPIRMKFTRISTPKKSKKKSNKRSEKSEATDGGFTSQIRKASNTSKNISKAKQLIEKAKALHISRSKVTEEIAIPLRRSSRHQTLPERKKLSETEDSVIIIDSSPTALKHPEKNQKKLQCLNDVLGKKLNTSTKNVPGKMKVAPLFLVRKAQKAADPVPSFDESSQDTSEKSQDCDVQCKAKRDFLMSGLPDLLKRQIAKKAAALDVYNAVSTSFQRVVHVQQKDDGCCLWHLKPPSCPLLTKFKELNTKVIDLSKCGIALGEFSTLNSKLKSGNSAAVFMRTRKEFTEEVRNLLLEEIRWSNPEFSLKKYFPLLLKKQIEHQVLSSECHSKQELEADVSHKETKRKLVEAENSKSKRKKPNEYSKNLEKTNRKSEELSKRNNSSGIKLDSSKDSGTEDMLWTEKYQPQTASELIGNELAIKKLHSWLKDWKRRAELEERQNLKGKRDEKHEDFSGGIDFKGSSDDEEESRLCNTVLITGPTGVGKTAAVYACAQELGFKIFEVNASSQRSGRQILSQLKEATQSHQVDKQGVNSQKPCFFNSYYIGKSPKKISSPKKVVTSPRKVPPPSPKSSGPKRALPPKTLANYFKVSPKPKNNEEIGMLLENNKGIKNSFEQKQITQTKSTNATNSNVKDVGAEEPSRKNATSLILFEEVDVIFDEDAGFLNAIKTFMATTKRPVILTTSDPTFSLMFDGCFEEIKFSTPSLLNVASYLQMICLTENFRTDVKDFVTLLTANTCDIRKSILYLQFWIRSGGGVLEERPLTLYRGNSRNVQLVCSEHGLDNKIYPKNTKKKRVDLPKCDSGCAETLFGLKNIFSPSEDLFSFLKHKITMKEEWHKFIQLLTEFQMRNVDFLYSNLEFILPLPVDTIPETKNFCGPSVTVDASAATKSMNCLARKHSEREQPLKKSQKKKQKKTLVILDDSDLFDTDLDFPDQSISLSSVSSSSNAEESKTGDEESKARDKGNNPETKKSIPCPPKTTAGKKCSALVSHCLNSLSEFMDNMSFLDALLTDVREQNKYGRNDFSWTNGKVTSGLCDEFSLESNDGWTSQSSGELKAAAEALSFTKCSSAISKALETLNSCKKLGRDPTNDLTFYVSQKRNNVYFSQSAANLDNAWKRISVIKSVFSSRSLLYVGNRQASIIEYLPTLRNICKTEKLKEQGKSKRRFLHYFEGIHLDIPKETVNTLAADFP
Outline: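 Cells are dispensed in 1536-well format, then 5-fluorouridine and compound are pinned in. After a 16 hr incubation at 37 °C and 5% CO2, ONE-Glo is added and luciferase measured on a CCD imager.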

[14] = Nrf2 qHTS screen for inhibitors: Validation (AID 493153; active = well fitted inhibition curve with a large enough effect in the main read-out, with a control signal flat, not every such curve was filed as active); settings: Potency: luciferase luminescence; viability change: measured here: cytotoxicity max response
Outline: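 A549 ARE_Fluc, 5% FBS OPTI-MEM; cpd titration, 18-24 h, 37°C/5% CO2. Read 1: CellTiter-Fluor (Ex 405/Em 525), cytotox. Read 2: luciferase lum, Nrf2 activity.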

[15] = qHTS for Inhibitors of Cell Surface uPA Generation: Validation Assay (AID 493164);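 note: RAW 264.7 macrophage cells exposed to compound for 18 h; 0% is about no effect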
Outline: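 ATP-Lite luminescence read-out: ATP remains high when uPA activity-dependent LF translocation into the cytoplasm is blocked. RAW 264.7 cells, 18 h compound exposure at 37 C; 7-point titration, 2.45 nM to 38.3 uM final.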

[16] = target: Galactokinase (Homo sapiens) (UniProt P51570); test: qHTS Validation Assay for Inhibitors of Human Galactokinase (GALK) (AID 493189); note: 0% is about no effect
Chain of Galactokinase (Homo sapiens) (P51570 whole entry, looked up): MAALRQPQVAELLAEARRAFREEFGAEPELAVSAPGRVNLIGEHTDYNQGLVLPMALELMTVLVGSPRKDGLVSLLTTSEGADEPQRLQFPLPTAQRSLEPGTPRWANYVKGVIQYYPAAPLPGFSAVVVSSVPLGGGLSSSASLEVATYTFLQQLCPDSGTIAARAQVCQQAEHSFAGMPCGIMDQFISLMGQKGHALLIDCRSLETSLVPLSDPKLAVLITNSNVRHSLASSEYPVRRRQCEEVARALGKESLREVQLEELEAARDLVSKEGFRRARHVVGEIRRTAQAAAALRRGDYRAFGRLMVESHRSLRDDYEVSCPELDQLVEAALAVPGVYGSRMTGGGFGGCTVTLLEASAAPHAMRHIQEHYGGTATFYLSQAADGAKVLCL
Outline: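 Inhibition was measured as remaining ATP, detected by luciferase luminescence after a 1 h room-temperature reaction. Final conditions: 5 nM GALK, 100 uM galactose, 35 uM ATP, pH 8.0 HEPES buffer.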

[17] = target: Peptidyl-prolyl cis-trans isomerase NIMA-interacting 1 (Homo sapiens) (UniProt Q13526); test: qHTS Validation Assay to Find Inhibitors of Pin1 (AID 504536; active = well fitted inhibition curve with a large enough effect in the polarisation, with a control signal flat, not every such curve was filed as active; the % refers to the polarisation;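 note: 0% = full Pin1 enzyme wells and -100% = no-enzyme wells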)
Outline: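 Fluorescence polarization competition: compounds (titration) displace HiFluor-488-labeled Pin1-1b peptide from Pin1 (0.3 uM final) in pH 7.5 HEPES buffer with DTT, 10 min at room temperature; %Activity normalized to no-enzyme wells, curves fitted.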

[18] = target: Phosphoglycerate kinase, glycosomal (Trypanosoma brucei brucei) (UniProt P07378); test: qHTS Validation Assay to Find Inhibitors of Phosphoglycerate Kinase (AID 504547);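 note: control wells lack PGK and mark full inhibition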
Outline: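 Compounds are pinned into the substrate/PGK mixture, and GAPDH (100nM final) is added to start the reaction by producing 1,3-BPG. After 60 minutes at room temperature, Kinase-Glo Plus is added and luminescence is measured 10 minutes later.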

[19] = target: Thyrotropin-releasing hormone receptor (Homo sapiens) (UniProt P34981); test: qHTS for Small Molecule Agonists and Allosteric Enhancers of Human TRH Receptor: Validation Screen for Agonists (AID 493127;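 active = calcium activation more than 3 SD above the typical response in the agonist read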;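 note: intracellular calcium rise by fluo-8 fluorescence before TRH EC20 addition; 0% is about no effect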); settings: TRH receptor agonist cell assay; at 2 µM; stronger effect = higher value
Outline: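 Compounds are added by online pintool to dye-loaded TRHR cells while fluorescence is recorded every second. A rise in calcium signal during the agonist read marks activation; a later 10 nM TRH addition (EC20) serves the separate enhancer mode.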

[20] = Validation screen for small molecules that induce DNA re-replication in SW480 colon adenocarcinoma cells (AID 504364); note: 0% is about no effect
Outline: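 Image-based qHTS: compounds were incubated with SW480 cells for 48 hr, nuclei stained with Hoechst, and per-nucleus fluorescence intensity scanned to flag cells with excess DNA content.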

CN(C)CCOC(=O)COc1ccc(Cl)cc1
inactive: Potency [1] | Potency [2] | Potency [3] | Potency [4] | outcome [5] | outcome [6] | outcome [7] | Potency [8] | Potency [9] | Potency [10] | outcome [11] | Potency [12] | Potency [13] | Potency [14] | outcome [15] | outcome [16] | outcome [17] | outcome [18]
9.38%: viability change [14]

COc1cc2c(cc1OC)-c1cc(=Nc3c(C)cc(C)cc3C)n(C)c(=O)n1CC2
inactive: Potency [1] | Potency [2] | outcome [5] | outcome [6] | outcome [7] | Potency [8] | Potency [12] | activation [19] -6.75% | Potency [14] | outcome [15] | outcome [16] | outcome [20] | outcome [18]
39.8 µM (active) and inactive: Potency [3]
-6.02%: viability change [14]
active: Potency [4] 35.5 µM | Potency [13] 13 µM

CC(=O)Nc1nnc(S(N)(=O)=O)s1
inactive: Potency [1] | Potency [2] | Potency [3] | Potency [4] | outcome [5] | outcome [6] | outcome [7] | Potency [8] | Potency [10] | Potency [12] | Potency [13] | activation [19] 1.38% | Potency [14] | outcome [15] | outcome [16] | outcome [17] | outcome [18]
3.35%: viability change [14]

COC(=O)[C@H]1[C@H]2C[C@@H]3c4[nH]c5cc(OC)ccc5c4CCN3C[C@H]2C[C@@H](OC(=O)c2cc(OC)c(OC)c(OC)c2)[C@@H]1OC
-13.6%: viability change [14]
active: Potency [3] 20 µM | Potency [4] 39.8 µM | Potency [13] 11.6 µM
inactive: Potency [1] | Potency [2] | outcome [5] | outcome [6] | outcome [7] | Potency [8] | Potency [9] | Potency [10] | outcome [11] | Potency [12] | Potency [14] | outcome [15] | outcome [16] | outcome [18]

CCN(CC)CCNC(=O)c1ccc(NC(C)=O)cc1
inactive: Potency [1] | Potency [2] | Potency [3] | Potency [4] | outcome [5] | outcome [6] | Potency [8] | Potency [10] | Potency [13] | activation [19] 0.312% | Potency [14] | outcome [15] | outcome [16] | outcome [20] | outcome [17] | outcome [18]
16.6%: viability change [14]

CN(C)C(=O)Oc1cccc([N+](C)(C)C)c1
0.794%: viability change [14]
inactive: Potency [1] | Potency [2] | Potency [3] | Potency [4] | outcome [5] | outcome [6] | outcome [7] | Potency [8] | Potency [10] | outcome [11] | Potency [12] | Potency [13] | Potency [14] | outcome [15] | outcome [16] | outcome [17] | outcome [18]

CN1CCN(C2=Nc3ccccc3Oc3ccc(Cl)cc32)CC1
inactive: Potency [1] | Potency [2] | Potency [3] | Potency [4] | outcome [5] | outcome [6] | outcome [7] | Potency [8] | Potency [9] | outcome [11] | Potency [13] | Potency [14] | outcome [15] | outcome [16] | outcome [20] | outcome [17] | outcome [18]
active: Potency [10] 398 nM
-14.3%: viability change [14]

CC(=O)OC(C)C[N+](C)(C)C (stereo not drawn)
2.56%: viability change [14]
inactive: Potency [1] | Potency [2] | Potency [3] | Potency [4] | outcome [5] | outcome [6] | outcome [7] | Potency [8] | Potency [9] | Potency [10] | Potency [13] | Potency [14] | outcome [15] | outcome [20] | outcome [17] | outcome [18]

CN(C)CC[C@@H](c1ccc(Br)cc1)c1ccccn1
1.19%: viability change [14]
inactive: Potency [1] | Potency [2] | Potency [3] | Potency [4] | outcome [5] | outcome [6] | Potency [8] | Potency [9] | Potency [10] | Potency [12] | Potency [13] | Potency [14] | outcome [15] | outcome [16] | outcome [17] | outcome [18]

Nc1c2c(nc3ccccc13)CCCC2O (stereo not drawn)
inactive: Potency [1] | Potency [2] | Potency [3] | Potency [4] | outcome [5] | outcome [6] | outcome [7] | Potency [8] | Potency [9] | Potency [10] | Potency [12] | Potency [13] | activation [19] 1.62% | Potency [14] | outcome [15] | outcome [17] | outcome [18]
6.52%: viability change [14]

O=C(O)CP(=O)(O)O
inactive: Potency [1] | Potency [2] | Potency [3] | Potency [4] | outcome [5] | outcome [6] | outcome [7] | Potency [8] | Potency [9] | Potency [10] | Potency [13] | Potency [14] | outcome [15] | outcome [16] | outcome [20] | outcome [17] | outcome [18]
10.3%: viability change [14]

COc1ccc(CN(CCN(C)C)c2ccccn2)cc1
0.301%: viability change [14]
inactive: Potency [1] | Potency [2] | Potency [3] | Potency [4] | outcome [5] | outcome [6] | Potency [8] | Potency [9] | Potency [10] | Potency [12] | activation [19] 1.25% | Potency [14] | outcome [15] | outcome [20] | outcome [17] | outcome [18]

Cc1ccc(Cl)c(Nc2ccccc2C(=O)O)c1Cl
inactive: Potency [1] | Potency [2] | Potency [3] | Potency [4] | outcome [5] | outcome [6] | outcome [7] | Potency [8] | Potency [9] | Potency [10] | outcome [11] | Potency [12] | Potency [13] | activation [19] 0% | outcome [15] | outcome [16] | outcome [20] | outcome [18]

O=C(O)CN(CCN(CC(=O)O)CC(=O)O)CCN(CC(=O)O)CC(=O)O
-0.829%: viability change [14]
inactive: Potency [1] | Potency [2] | Potency [3] | Potency [4] | outcome [5] | outcome [6] | Potency [8] | Potency [9] | Potency [10] | Potency [13] | activation [19] 1.81% | Potency [14] | outcome [15] | outcome [16] | outcome [17] | outcome [18]

Reference: PubChem BioAssay (NCATS)
